In PubChem BioAssay AID793 (The Scripps Research Institute Molecular Screening Center, 2007):
In all, about 140,000 compounds went through this assay and about 1,400 (1%) were called active. The list comes from a sample in which actives are over-represented; it also holds similar structures and randomly drawn compounds. Unmarked numbers belong to inactive results. Cut-off read from the data, not from the text of the source: active = inhibition above about 17%; inactive = the rest.

What follows are compounds tested against Neuropeptide Y receptor type 2 (Homo sapiens) (UniProt P49146) (assay: blockers of human neuropeptide Y Y2 receptor – cell-based, primary screen (AID 793;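 note: 0% = vehicle with agonist challenge and 100% = reference antagonist with challenge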)). Conditions: NPY-Y2 expressing cells, antagonist mode; at 2.7 µM; active compounds read high.
Sequence of Neuropeptide Y receptor type 2 (Homo sapiens) (P49146 whole entry, looked up): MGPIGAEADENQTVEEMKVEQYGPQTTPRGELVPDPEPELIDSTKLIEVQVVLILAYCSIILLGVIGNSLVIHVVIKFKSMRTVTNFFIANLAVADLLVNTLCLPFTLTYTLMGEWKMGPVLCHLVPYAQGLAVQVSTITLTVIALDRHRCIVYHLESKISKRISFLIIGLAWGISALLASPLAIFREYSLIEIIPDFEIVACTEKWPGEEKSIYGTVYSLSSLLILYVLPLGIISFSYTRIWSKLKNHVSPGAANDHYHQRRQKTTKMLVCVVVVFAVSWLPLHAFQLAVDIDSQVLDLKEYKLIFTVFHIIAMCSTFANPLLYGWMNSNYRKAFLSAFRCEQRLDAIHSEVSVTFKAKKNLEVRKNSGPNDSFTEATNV

Row | Structure (SMILES) | inhibition
1 | CN1CCN(C(=S)SCC(=O)Nc2ccc(Cl)cc2C(=O)c2ccccc2)CC1 | 6.46%
2 | O=C(COC(=O)c1ccccc1)Nc1ccc(Cl)cc1C(=O)c1ccccc1 | 34.7% (active)
3 | CN1CCN(Cc2ccc(OC(F)(F)F)cc2)CC1 | 3.95%
4 | CCOC(=O)c1c(-c2ccccc2)oc2ccc(OC(=O)N(C)C)cc12 | 4.26%
5 | O=C(CCNS(=O)(=O)c1ccccc1)Nc1ccc(Cl)cc1C(=O)c1ccccc1 | 2.34%
